Experimental data as given in PubChem BioAssay.

Legend:
[1] = system: Human papillomavirus type 1a protein E7 (residues 44-93); assay: small molecules binding HPV E7 44-93 – biochemical, small-molecule microarray, residues 44-93, 635 nm fluorescence, primary screen (AID 1108); details: fluorescence 635 nm, higher = more signal;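 note: E7 fragment applied at 1 µg/mL in TBST for 1 h at 4 C; score combines spot fluorescence with its signal to noise ratio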
[2] = hepatitis C replication reporter changes, two-sided – Huh7 cells, luciferase reporter, HCV replication inhibitor project, primary screen (AID 1109); details: Huh7 HCV replicon luciferase reporter, 48 h; higher = more signal;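 note: huh7 hepatoma cells harbouring a luciferase neomycin HCV replicon reporter; luciferase luminescence as measure of HCV replicon replication; test concentration not given here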
[3] = target: Left-right determination factor 2 (Homo sapiens) (UniProt O00292); assay: small molecules binding LEFTY2 protein – biochemical, small-molecule microarray, 635 nm fluorescence scan, primary screen (AID 1110); details: higher = more signal
Sequence of Left-right determination factor 2 (Homo sapiens) (O00292 whole entry, looked up): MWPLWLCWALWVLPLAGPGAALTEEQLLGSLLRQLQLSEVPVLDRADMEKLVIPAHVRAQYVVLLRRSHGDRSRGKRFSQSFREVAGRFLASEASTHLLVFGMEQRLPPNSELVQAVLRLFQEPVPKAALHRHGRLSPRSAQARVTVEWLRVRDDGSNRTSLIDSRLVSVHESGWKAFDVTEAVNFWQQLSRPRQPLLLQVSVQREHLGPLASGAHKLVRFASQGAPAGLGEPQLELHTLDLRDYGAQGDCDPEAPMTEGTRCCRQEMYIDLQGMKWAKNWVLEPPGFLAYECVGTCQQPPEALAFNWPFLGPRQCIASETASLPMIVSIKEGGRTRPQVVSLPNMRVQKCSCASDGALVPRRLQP

[4] = target: Calmodulin-1 (Homo sapiens) (UniProt P0DP23); assay: small molecules binding calmodulin-1 with EGTA – biochemical, small-molecule microarray, Cy5-labelled CALM1, profiling panel (AID 1111); details: Cy5-CALM1 binding fluorescence, higher = more signal;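 note: labelled calmodulin applied in Tris saline Tween buffer holding calcium plus EGTA and DTT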
[5] = target: Calmodulin-1 (Homo sapiens) (UniProt P0DP23); assay: small molecules binding Ca-loaded calmodulin-1 – biochemical, small-molecule microarray, Cy5-labelled CALM1, plus calcium, artefact control for SMM control-protein annotation, profiling panel (AID 1112); details: Cy5-CALM1 binding fluorescence, higher = more signal;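 note: score merges spot fluorescence with signal to noise from triplicate slides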
[6] = probe aWnt5a binding to arrayed compounds – biochemical, biotinylated probe, 635/667 nm fluorescence, primary screen (AID 1113); details: small-molecule microarray, higher = more signal;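 note: score merges 667 nm fluorescence intensity with signal-to-noise per printed feature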
[7] = probe aShh binding to arrayed compounds – biochemical, biotinylated probe, 635/667 nm fluorescence, primary screen (AID 1114); details: small-molecule microarray, higher = more signal;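 note: probe is biotin-labelled aShh protein from a stem cell growth factor screen; measures binding of labelled protein to compounds printed on the slide; score merges feature fluorescence at 667 nm with signal-to-noise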
[8] = probe aNog binding to arrayed compounds – biochemical, biotinylated probe, 635/667 nm fluorescence, primary screen (AID 1115); details: small-molecule microarray, higher = more signal;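 note: probe is biotinylated aNog protein used at 0.15 µg/mL for 1 h at 4 C; z-score combines 667 nm fluorescence of each spot with its signal to noise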
[9] = target: Torsin-1A-interacting protein 1 (Homo sapiens) (UniProt Q5JTV8); assay: compound microarray binding of lysate hLAP1 – cell lysate, small-molecule microarray, COS7 lysate, 635/667 nm fluorescence, primary screen (AID 1116); details: 635 nm fluorescence, higher = more signal
Sequence of Torsin-1A-interacting protein 1 (Homo sapiens) (Q5JTV8 whole entry, looked up): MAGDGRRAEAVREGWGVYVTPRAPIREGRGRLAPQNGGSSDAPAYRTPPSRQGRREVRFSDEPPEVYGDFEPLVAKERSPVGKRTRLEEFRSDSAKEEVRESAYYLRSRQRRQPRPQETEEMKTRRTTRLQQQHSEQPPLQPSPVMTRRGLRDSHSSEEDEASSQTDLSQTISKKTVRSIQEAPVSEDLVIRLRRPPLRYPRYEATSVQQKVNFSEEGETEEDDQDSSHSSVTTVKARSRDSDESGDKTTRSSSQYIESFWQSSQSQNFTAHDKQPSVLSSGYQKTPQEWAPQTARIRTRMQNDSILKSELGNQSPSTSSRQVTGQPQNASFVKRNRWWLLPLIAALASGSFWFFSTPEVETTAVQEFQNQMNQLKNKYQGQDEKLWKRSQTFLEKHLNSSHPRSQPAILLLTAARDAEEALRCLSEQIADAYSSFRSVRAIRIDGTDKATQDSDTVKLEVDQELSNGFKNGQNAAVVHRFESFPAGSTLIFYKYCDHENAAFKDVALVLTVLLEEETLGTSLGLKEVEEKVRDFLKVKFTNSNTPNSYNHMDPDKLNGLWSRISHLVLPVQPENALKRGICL

[10] = target: Alpha-bungarotoxin (Bungarus multicinctus) (UniProt P60615); assay: compounds binding labelled alpha-BTX control protein – biochemical, small-molecule microarray, Alexa647 label, 635/667 nm fluorescence, artefact control for SMM control protein annotation, profiling panel (AID 1117); details: alpha-BTX-A647 binding fluorescence, higher = more signal
Sequence of Alpha-bungarotoxin (Bungarus multicinctus) (P60615 whole entry, looked up): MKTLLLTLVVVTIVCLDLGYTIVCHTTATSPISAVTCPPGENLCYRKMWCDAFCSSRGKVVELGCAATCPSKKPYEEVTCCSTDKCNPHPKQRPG

Compound	composite z-score [1]	z-score [2]	composite z-score [3]	composite z-score [4]	composite z-score [5]	composite z-score [6]	composite z-score [7]	composite z-score [8]	composite z-score [9]	composite z-score [10]
C=CCC(OC(C)=O)[C@@H]1[C@@H](N(Cc2cc3ccccc3o2)C(=O)c2ccc(C)cc2)c2cc(OCCCO)ccc2N1C(=O)c1ccc2ccccc2c1 (stereo not given in full)	0.0468	-0.274	0.161	-0.0375	0.37	-0.0644	0.313	-0.314	0.189	-0.298
CC(C)C(O)C1C=CC2C(=O)N(c3ccccc3)C(=O)C2N1Nc1ccc(C#N)cc1 (stereo not given)	0.931	0.993	1.11	0.875	0.717	-0.0522	-0.452	0.843	0.892	1.36
Cc1ccccc1C(O)C1C=CC2C(=O)N(C)C(=O)C2N1N1CCCCC1 (stereo not given)	1.05	-0.18	0.163	0.8	0.413	0.0403	0.254	1.72	1.65	1.04
CC(=O)NCCCC[C@@H]1NC(=O)[C@@H]2C[C@H](C(=O)NCCCCN(C)C)[C@H](c3ccc(O)cc3)N2C1=O	-0.989	-0.581	-0.594	-0.487	0.367	-0.124	-0.214	-0.23	0.646	-0.602
C=CCC(OC(C)=O)[C@@H]1[C@@H](N(Cc2cccc3ccccc23)C(=O)c2ccc(C)cc2)c2cc(OCCCO)ccc2N1C(=O)Cc1ccc(OC)cc1 (stereo not given in full)	0.332	-0.22	-0.248	0.327	-0.0943	-0.124	0.0278	-0.198	0.0873	0.215
COc1ccc(C(=O)Nc2cccc(CN3C(=O)[C@]4(O[C@H](CC(=O)N5CCC[C@H]5CO)[C@@H]([Si](C)(C)c5ccc(OC)cc5)[C@@H]4C)c4ccccc43)c2)cc1	1.23	-2.84	0.419	0.418	0.252	-0.0285	-0.0959	0.0733	1.06	0.954
O=C/C=C/c1ccc2c(c1)OCO2	0.283	0.301	0.528	-1.18	-0.755	-0.0748	-0.35	-0.441	0.122	0.591
CC(C)(C)OC(=O)CC[C@@]1(C(=O)O)N=C(c2ccc(OCCCO)cc2)O[C@@H]1c1ccccc1N=[N+]=[N-]	0.884	2.94	-0.486	1.64	1.07	0.0711	0.309	0.58	1.06	1.15
O=C1O[C@@H](c2ccccc2)[C@@H](c2ccccc2)N2[C@@H](c3ccc(OCCO)cc3)[C@]3(C(=O)Nc4ccc(C#CC5=CCCCC5)cc43)[C@@H](C(=O)O)[C@H]12	0.594	-1.63	0.374	2.23	1.15	-0.102	-0.107	0.167	1.57	2.89
CC(C)C(=C=CC[C@H](O)c1cccc(OCCO)c1)C[C@H](O)COCc1ccccc1	0.0677	-0.285	-0.0641	-0.53	-0.981	-0.096	0.0062	0.0308	1.14	0.0589
C=C[C@H](C)[C@@H](O)c1ccc(O)c2ccccc12	-0.899	-2	-0.187	-1.15	-0.975	-0.175	-0.221	-0.689	-0.438	0.465
COCCOC(=O)N1C(=O)[C@@]2(c3cc(C#CCNC(N)=O)ccc31)[C@H](C(=O)N1CCN(c3ncccn3)CC1)[C@H]1C(=O)O[C@H](c3ccccc3)[C@H](c3ccccc3)N1[C@@H]2c1ccccc1OCCO	1.38	-1.05	0.877	0.97	0.264	0.0375	0.175	-0.319	0.82	0.904
N[C@@H](Cc1ccccc1)Cn1cc(-c2ccccc2)nn1	0.18	-0.65	-0.339	-0.197	-0.574	-0.027	-0.206	-0.329	0.119	0.588
CCOC(=O)C[C@H]1[C@H](OC(=O)Cc2ccc3c(c2)OCO3)[C@@H](NC(=O)C2CCCCC2)c2cc(OCCCO)ccc2N1C(=O)Cc1ccc(OC)cc1	1.21	-1.39	0.341	0.0855	-0.629	-0.001	-0.0626	-0.543	-0.0511	0.199
CCOC(=O)C1=C[C@@H](CC)N(S(=O)(=O)c2ccc(C)cc2)[C@H]1c1ccccc1	1.36	-2.23	0.0917	1.07	0.26	0.0799	-0.0709	0.925	0.905	0.54
C=CCOC(=O)[C@@H]1[C@H]2C(=O)O[C@H](c3ccccc3)[C@H](c3ccccc3)N2[C@H](c2ccc(OCCOC(=O)[C@@H]3C[C@@H]4C(=O)N[C@@H](Cc5ccccc5)C(=O)N4[C@@H]3c3cccc(OCCO)c3)cc2)[C@@]12C(=O)Nc1ccc(I)cc12	1.36	-1.34	0.692	-0.0116	-0.137	-0.0516	-0.0211	1.07	1.31	1.25
C=CC[C@@]1(C(=O)N2CCOCC2)N=C(c2ccc(OCCCO)cc2)O[C@@H]1c1ccccc1N=[N+]=[N-]	1.45	-1.82	0.37	1.83	0.904	0.171	-0.043	1.82	1.47	1.8

Compound	composite z-score [1]	z-score [2]	composite z-score [3]	composite z-score [4]	composite z-score [5]	composite z-score [6]	composite z-score [7]	composite z-score [8]	composite z-score [9]	composite z-score [10]
CN(C)CCCCNC(=O)[C@H]1C[C@H]2C(=O)N[C@@H](Cc3ccccc3)C(=O)N2[C@H]1c1ccc(O)cc1	1.38	0.506	1.17	0.561	0.746	-0.0866	-0.0243	0.355	0.945	1.55
CO[C@H]1O[C@H](CO)[C@@H](OC(=O)Nc2ccc3c(c2)OCO3)[C@H](OC(=O)Nc2ccccc2)[C@H]1OC(=O)Nc1ccccc1	1.5	-3.44	0.0544	1.36	-0.905	-0.0519	0.275	0.909	1.47	1.74
COC(=O)[C@@]1(Cc2ccccc2)N=C(c2ccc(OCCCO)cc2)O[C@H]1c1ccccc1N=[N+]=[N-]	1.33	-0.749	0.241	-0.203	-1.07	-0.0405	0.297	0.781	2.83	0.778
CC(C)NC(=O)[C@@H]1c2ccccc2C(=O)N(Cc2ccccc2)[C@H]1c1ccc(CO)cc1	-1.8	-0.777	-1.06	-0.472	0.477	0.115	-0.214	-0.647	1.57	0.181
COCCOC(=O)N1C(=O)[C@@]2(c3cc(C#CCNC(N)=O)ccc31)[C@H](c1ccc(OCCO)cc1)N1[C@H](c3ccccc3)[C@H](c3ccccc3)OC(=O)[C@H]1[C@@H]2C(=O)N1CCc2cc(OC)c(OC)cc2C1	0.901	-0.966	0.603	0.243	0.273	-0.148	-0.0035	-0.0428	0.743	0.664
O=C1C=CC(=O)[C@@H]2CC(COc3ccccc3)=C3[C@@H](CCc4ccccc4)OB(O)C[C@@H]3[C@H]12	0.23	-1.64	0.41	-0.413	-1.09	-0.0819	0.0121	-0.175	0.0342	0.361
O=c1cccc(CCc2ccccc2)o1	0.744	0.237	0.103	-0.408	-0.262	-0.118	0.0952	-0.0827	-0.684	1.04
CC(C)C(=C=CC[C@H](O)c1ccccc1OCCO)C[C@H](O)c1ccccn1	0.143	-0.493	0.64	-0.227	-0.253	-0.0607	-0.2	0.381	0.94	1.38
CCOC(=O)C[C@H]1[C@H](OC(=O)Cc2ccc3c(c2)OCO3)[C@@H](NC(=O)c2ccc(-c3ccccc3)cc2)c2cc(OCCCO)ccc2N1C(=O)c1ccccc1	1.06	-1.25	0.525	0.326	-0.0305	-0.113	0.0483	-0.287	0.42	0.815
COCCOC(=O)N1C(=O)[C@@]2(c3cc(C#CCNC(N)=O)ccc31)[C@H](C(=O)N1CCc3cc(OC)c(OC)cc3C1)[C@H]1C(=O)O[C@H](c3ccccc3)[C@H](c3ccccc3)N1[C@@H]2c1ccc(OCCO)cc1	0.581	-0.45	0.556	0.432	-0.178	-0.0236	0.0637	-0.794	0.5	0.399
O=C(O)[C@@]1(Cc2ccccc2)N=C(c2ccc(OCCCO)cc2)O[C@H]1c1ccccc1	0.843	-0.0284	-1.13	0.102	1.07	-0.0179	0.216	0.966	-0.514	1.07
COCCOC(=O)N1C(=O)[C@@]2(c3ccccc31)[C@H](C(=O)NC[C@H](O)c1ccccc1)[C@H]1C(=O)O[C@H](c3ccccc3)[C@H](c3ccccc3)N1[C@@H]2c1ccc(OCCO)cc1	1.11	-1.33	0.965	0.932	-0.373	-0.0263	0.0723	-0.466	1.13	0.247
CCOC(=O)C[C@H]1[C@H](OC(=O)c2ccc(-c3ccccc3)cc2)[C@@H](NC(=O)c2ccc(-c3ccccc3)cc2)c2cc(OCCCO)ccc2N1C(=O)Cc1ccc(OC)cc1	0.629	-1.27	-0.186	0.382	-0.971	-0.0765	-0.366	-0.456	0.575	0.0738
NCCCCCNC(=O)[C@H]1C[C@H]2C(=O)NCC(=O)N2[C@H]1c1cccc(OCCO)c1	1.34	-0.786	0.296	0.828	0.8	-0.157	0.158	-0.324	0.86	1.51
CCCNC(=O)[C@@H]1c2ccccc2C(=O)N(Cc2ccccc2)[C@H]1c1ccc(CO)cc1	0.656	-0.481	-0.595	-0.0977	-1.35	-0.152	-0.138	-0.216	0.142	0.918
O=C1C2C=CC(C(O)c3cccs3)N(Nc3ccccc3F)C2C(=O)N1c1ccccc1 (stereo not given)	0.749	0.124	-0.0883	0.0073	-0.65	0.0633	0.0723	-0.126	0.543	0.825
